# From PubChem BioAssay (Tox21)
# A number with no mark means an inactive call. Where a call stands in place of a potency, no number is given. Active and inactive are the calls of the source. Unless noted, the call rests on the fitted dose curve; in most records, active means well fitted curve in the direction sought with a large enough effect in the repeat runs; inconclusive means weak or mixed curves; inactive means no such curve, though single readings can be large; an effect the other way counts as inactive or inconclusive.
# Experiments:
# [1] = biological target: Peroxisome proliferator-activated receptor gamma (Homo sapiens) (UniProt P37231); assay: qHTS assay to identify small molecule antagonists of the peroxisome proliferator-activated receptor gamma (PPARg) signaling pathway (AID 743191; calls by dose curve; further: nearly all actives have a fitted effect of over 30% in size; further: potency means the concentration at half of the fitted maximal effect)
# Summary of the method: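 GeneBLAzer PPARg UAS-bla HEK293H cells carrying a UAS-driven beta-lactamase reporter were plated at 3000 cells/well, preincubated 5 h at 37C, then given compound for 17 h at 37C; LiveBLAzer B/G FRET substrate was read after 1 h at room temperature.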
# [2] = qHTS assay to identify small molecule antagonists of the peroxisome proliferator-activated receptor gamma (PPARg) signaling pathway - cell viability counter screen (AID 743194); conditions: Potency: co-treated with 50 nM rosiglitazone; further: nearly all actives have a fitted effect of over 55% in size
# Summary of the method: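 PPARg-UAS-bla HEK293H cells were plated, rested 5 h at 37 C, then treated with compounds plus rosiglitazone (50 nM final) for 17 h at 37 C; viability was then read by CellTiter-Glo luminescence after 30 min at room temperature.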
# [3] = qHTS assay for small molecule agonists of the antioxidant response element (ARE) signaling pathway - cell viability counter screen (AID 743203; calls by dose curve; further: nearly all actives have a fitted effect of over 55% in size)
# Summary of the method: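 Luminescence read-out (CellTiter-Glo, 30 min at room temperature) measured cell viability in the same wells as the ARE beta-lactamase reporter. HepG2 ARE-bla cells were treated with compounds for 16 hrs at 37C/5% CO2.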
# [4] = qHTS assay for small molecule activators of the heat shock response signaling pathway - cell viability counter screen (AID 743209); further: nearly all actives have a fitted effect of over 50% in size
# Summary of the method: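 HSE-bla HeLa; 1500 cells/well; overnight 37 C, 5% CO2; compound 5 h 37 C; LiveBLAzer B/G substrate 2.5 h RT; CellTiter-Glo 30 min RT; luminescence.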
# [5] = qHTS assay for small molecule activators of the heat shock response signaling pathway (AID 743210; active means well fitted activation curve with a large enough effect in the signal ratio in the repeat runs, with a control signal flat, not every such curve was filed as active; inconclusive means weak or mixed curves; the % refers to the signal ratio)
# Summary of the method: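 Heat shock element–beta-lactamase HeLa reporter cells; qHTS with compounds for 5 h at 37 C; detection by FRET substrate fluorescence after 2.5 h at RT.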
# [6] = qHTS assay to identify small molecule antagonists of the thyroid receptor (TR) signaling pathway (AID 743065); further: nearly all actives have a fitted effect of over 55% in size; further: potency means the concentration at half of the fitted maximal effect
# Summary of the method: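 GH3.TRE-Luc rat pituitary cells carrying two TR response elements driving luciferase were plated for 4 h, given compound plus 1 nM T3 (final), and incubated 23.5 h at 37 C. ONE-Glo luminescence measured reporter inhibition; CellTiter-Fluor fluorescence tracked cytotoxicity.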
# [7] = tested on: thyroid hormone receptor (rat, GH3 cells); assay: qHTS assay to identify small molecule agonists of the thyroid receptor (TR) signaling pathway (AID 743066; calls by dose curve)
# [8] = qHTS assay to identify small molecule antagonists of the estrogen receptor alpha (ER-alpha) signaling pathway - cell viability counter screen (AID 743074; calls by dose curve;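 further: HEK293 cells carrying ER-alpha-UAS-bla reporter stimulated with 17beta-estradiol; nearly all actives have a fitted effect of over 45% in size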)
# [9] = qHTS assay to identify small molecule antagonists of the estrogen receptor alpha (ER-alpha) signaling pathway using the BG1 cell line - cell viability counter screen (AID 743081);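 further: compound given together with 17beta-estradiol as the ER stimulus; nearly all actives have a fitted effect of over 45% in size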
# Aromatase (Homo sapiens) = Aromatase (Homo sapiens) (UniProt P11511); assay: qHTS assay to identify aromatase inhibitors (AID 743083); further: nearly all actives have a fitted effect of over 55% in size
# [10] = qHTS assay to identify aromatase inhibitors - cell viability counter screen (AID 743084)
# [11] = biological target: Aryl hydrocarbon receptor (Homo sapiens) (UniProt P35869); assay: qHTS assay to identify small molecule that activate the aryl hydrocarbon receptor (AhR) signaling pathway (AID 743085); further: nearly all actives have a fitted effect of over 15% in size; further: potency means the concentration at half of the fitted maximal effect;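 on activation: HG2L7.5c1 human HepG2 liver cells with stably integrated DRE-driven firefly reporter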
# Summary of the method: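 Compounds were tested in HepG2 hepatocellular carcinoma cells harbouring a stably integrated luciferase gene under control of 20 DREs. Increased reporter signal after 24 h treatment at 37C was taken as AhR activation.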
# [12] = qHTS assay to identify small molecule that activate the aryl hydrocarbon receptor (AhR) signaling pathway - cell viability counter screen (AID 743086);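 further: HepG2 liver cells carrying the AhR DRE luciferase reporter; nearly all actives have a fitted effect of over 45% in size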
# Summary of the method: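 HepG2-AhR-luc (HG2L7.5c1) cells, 4000/well, were preincubated 5 h at 37C, exposed to compound in qHTS format for 24 hr at 37C, then given CellTiter-Fluor for 30 min; viability was read as fluorescence in the reporter wells.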
# [13] = biological target: Peroxisome proliferator-activated receptor gamma (Homo sapiens) (UniProt P37231); assay: qHTS assay to identify small molecule agonists of the peroxisome proliferator-activated receptor gamma (PPARg) signaling pathway (AID 743094; active means well fitted activation curve with a large enough effect in the signal ratio in the repeat runs, not every such curve was filed as active; inconclusive means weak or mixed curves, or effect the other way; inactive means no such curve, though single readings can be large or run the other way; the % refers to the signal ratio)
# Summary of the method: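 HEK293H PPARg-bla cells, 5 h settle at 37C/5% CO2; compound (DMSO) 17 h, 37C; B/G FRET substrate 1 h RT; fluorescence intensity read-out. qHTS format.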
# [14] = qHTS assay for small molecule agonists of the antioxidant response element (ARE) signaling pathway (AID 743202; active means well fitted activation curve with a large enough effect in the signal ratio in the repeat runs, not every such curve was filed as active; inconclusive means weak or mixed curves, or effect the other way; inactive means no such curve, though single readings can be large or run the other way; the % refers to the signal ratio; further: potency means the concentration at half of the fitted maximal effect)
# Summary of the method: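 Following a 16 h, 37 C exposure of reporter HepG2 cells (ARE-driven beta-lactamase, 2,000 cells/well) to compounds, FRET substrate was applied for 2 h at room temperature and fluorescence intensity recorded.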
# [15] = biological target: Estrogen receptor (Homo sapiens) (UniProt P03372); assay: qHTS assay to identify small molecule antagonists of the estrogen receptor alpha (ER-alpha) signaling pathway (AID 743069; active means well fitted curve in the direction sought with a large enough effect in the signal ratio in the repeat runs, not every such curve was filed as active; inconclusive means weak or mixed curves, or effect the other way; inactive means no such curve, though single readings can be large or run the other way; the % refers to the signal ratio)
# Summary of the method: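 A 17beta-estradiol challenge was applied right after compound transfer to ER-alpha-UAS-bla HEK293 cells previously kept in charcoal-stripped serum. Plates stood 18 hr at 37C and 5% CO2; fluorescence was read following 2 hr FRET substrate loading at room temperature.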
# [16] = biological target: Estrogen receptor (Homo sapiens) (UniProt P03372); assay: qHTS assay to identify small molecule agonists of the estrogen receptor alpha (ER-alpha) signaling pathway (AID 743075; calls by dose curve;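 further: HEK293 GripTite cells with ER-alpha and UAS-driven beta-lactamase reporter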; further: potency means the concentration at half of the fitted maximal effect)
# [17] = biological target: Estrogen receptor (Homo sapiens) (UniProt P03372); assay: qHTS assay to identify small molecule agonists of the estrogen receptor alpha (ER-alpha) signaling pathway using the BG1 cell line (AID 743079); conditions: BG1Luc4E2 cells, ERE-luciferase agonist, 22 h; for activation: at 70.3 µM (top of the series); further: potency means the concentration at half of the fitted maximal effect; on all read-outs here: nearly all actives have a fitted effect of over 20% in size
# [18] = qHTS assay to identify small molecule antagonists of the estrogen receptor alpha (ER-alpha) signaling pathway using the BG1 cell line (AID 743080; calls by dose curve;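 further: BG1 cells stimulated with 17beta-estradiol alongside compound; nearly all actives have a fitted effect of over 25% in size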)
# Summary of the method: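 BG1-Luc-4E2 cells (endogenous full-length ER-alpha, stable 4×ERE-luciferase) were starved 5 days in phenol-red-free medium with 10% charcoal-stripped FBS, plated 24 h, then given compound plus 17beta-estradiol for 21.5 h at 37 C; ONE-Glo luminescence read after 30 min.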
# Peroxisome proliferator-activated receptor gamma (Homo sapiens), sequence (P37231 whole entry, looked up): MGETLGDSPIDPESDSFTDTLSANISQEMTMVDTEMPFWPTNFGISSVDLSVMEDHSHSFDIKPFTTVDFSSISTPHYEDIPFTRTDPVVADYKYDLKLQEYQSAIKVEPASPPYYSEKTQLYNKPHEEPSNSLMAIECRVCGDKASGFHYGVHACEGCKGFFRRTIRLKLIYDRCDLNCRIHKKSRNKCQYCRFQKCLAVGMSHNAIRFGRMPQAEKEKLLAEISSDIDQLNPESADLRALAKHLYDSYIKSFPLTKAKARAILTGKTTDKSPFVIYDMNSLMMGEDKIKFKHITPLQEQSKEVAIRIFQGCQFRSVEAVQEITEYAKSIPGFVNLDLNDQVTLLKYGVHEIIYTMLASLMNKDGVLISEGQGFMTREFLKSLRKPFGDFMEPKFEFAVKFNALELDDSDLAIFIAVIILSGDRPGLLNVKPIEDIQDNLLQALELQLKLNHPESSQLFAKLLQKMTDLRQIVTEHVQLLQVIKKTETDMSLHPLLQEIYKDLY
# Estrogen receptor (Homo sapiens), sequence (P03372 whole entry, looked up): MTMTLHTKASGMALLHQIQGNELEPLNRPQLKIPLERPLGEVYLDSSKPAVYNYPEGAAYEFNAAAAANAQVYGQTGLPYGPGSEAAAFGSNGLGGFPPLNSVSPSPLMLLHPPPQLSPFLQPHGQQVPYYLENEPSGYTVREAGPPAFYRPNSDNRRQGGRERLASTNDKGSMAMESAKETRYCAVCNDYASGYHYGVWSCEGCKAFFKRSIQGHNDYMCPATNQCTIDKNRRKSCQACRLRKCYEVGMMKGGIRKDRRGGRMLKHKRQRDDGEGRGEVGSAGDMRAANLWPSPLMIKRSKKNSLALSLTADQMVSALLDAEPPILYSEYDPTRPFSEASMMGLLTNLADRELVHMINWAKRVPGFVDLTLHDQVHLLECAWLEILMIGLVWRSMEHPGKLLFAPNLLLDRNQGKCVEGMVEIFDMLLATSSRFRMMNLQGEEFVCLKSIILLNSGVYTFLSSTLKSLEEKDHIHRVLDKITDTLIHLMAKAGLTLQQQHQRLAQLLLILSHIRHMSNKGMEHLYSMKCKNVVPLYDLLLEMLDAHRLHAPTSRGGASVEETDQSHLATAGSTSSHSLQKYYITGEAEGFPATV
# Aromatase (Homo sapiens), sequence (P11511 whole entry, looked up): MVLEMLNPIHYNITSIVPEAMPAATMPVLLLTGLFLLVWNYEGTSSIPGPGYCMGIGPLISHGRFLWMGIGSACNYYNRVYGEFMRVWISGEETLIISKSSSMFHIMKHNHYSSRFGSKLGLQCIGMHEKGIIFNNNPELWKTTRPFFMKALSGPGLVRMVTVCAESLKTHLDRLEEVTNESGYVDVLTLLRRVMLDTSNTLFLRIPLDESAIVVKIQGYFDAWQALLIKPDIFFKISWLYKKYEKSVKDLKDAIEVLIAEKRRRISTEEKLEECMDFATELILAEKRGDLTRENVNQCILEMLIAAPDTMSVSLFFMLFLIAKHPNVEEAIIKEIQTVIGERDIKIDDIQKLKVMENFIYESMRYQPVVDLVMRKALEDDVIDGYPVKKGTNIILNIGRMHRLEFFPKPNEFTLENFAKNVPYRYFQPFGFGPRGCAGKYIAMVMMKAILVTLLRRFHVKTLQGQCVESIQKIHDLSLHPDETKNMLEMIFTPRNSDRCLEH
# Aryl hydrocarbon receptor (Homo sapiens), sequence (P35869 whole entry, looked up): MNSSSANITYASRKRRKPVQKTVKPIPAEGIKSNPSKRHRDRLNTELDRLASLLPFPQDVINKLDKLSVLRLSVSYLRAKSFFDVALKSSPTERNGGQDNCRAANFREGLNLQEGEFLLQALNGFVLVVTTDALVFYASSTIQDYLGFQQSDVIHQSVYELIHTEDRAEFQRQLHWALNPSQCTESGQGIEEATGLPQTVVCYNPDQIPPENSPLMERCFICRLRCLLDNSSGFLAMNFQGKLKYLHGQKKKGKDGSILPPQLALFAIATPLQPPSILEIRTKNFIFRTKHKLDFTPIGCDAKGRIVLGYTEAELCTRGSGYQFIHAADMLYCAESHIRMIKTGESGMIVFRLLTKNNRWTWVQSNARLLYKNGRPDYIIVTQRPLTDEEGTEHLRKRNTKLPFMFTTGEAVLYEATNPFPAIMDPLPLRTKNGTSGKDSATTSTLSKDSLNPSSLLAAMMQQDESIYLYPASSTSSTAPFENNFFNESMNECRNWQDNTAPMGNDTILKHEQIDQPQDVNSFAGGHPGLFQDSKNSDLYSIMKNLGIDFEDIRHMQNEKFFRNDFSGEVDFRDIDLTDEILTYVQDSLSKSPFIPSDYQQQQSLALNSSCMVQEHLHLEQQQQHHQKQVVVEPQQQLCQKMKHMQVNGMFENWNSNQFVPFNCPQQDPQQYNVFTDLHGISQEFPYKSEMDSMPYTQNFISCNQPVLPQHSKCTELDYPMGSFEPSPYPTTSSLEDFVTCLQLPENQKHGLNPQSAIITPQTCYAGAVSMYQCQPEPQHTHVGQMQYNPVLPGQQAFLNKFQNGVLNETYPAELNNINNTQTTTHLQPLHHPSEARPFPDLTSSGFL
compound,measurement,setting,value
CN1CCC(N(Cc2ccccc2)c2ccccc2)CC1,Potency,[1],inactive
same,Potency,[2],inactive
same,Potency,[3],inactive
same,Potency,[4],inactive
same,outcome,[5],inactive
N#CC(O)c1ccccc1 (centres undefined),Potency,[6],inactive
same,Potency,[7],inactive
same,outcome,[8],inactive
same,Potency,[9],inactive
same,Potency,Aromatase (Homo sapiens),inactive
same,Potency,[10],inactive
same,Potency,[11],inactive
same,outcome,[12],inactive
same,outcome,[13],inactive
same,Potency,[1],inactive
same,Potency,[2],inactive
same,Potency,[14],inactive
same,Potency,[3],inactive
same,Potency,[4],inactive
same,outcome,[5],inactive
ClCCCN1CCN(c2cccc(Cl)c2)CC1,Potency,[1],inactive
same,Potency,[14],6.68 µM (active)
same,Potency,[3],inactive
same,Potency,[4],inactive
same,outcome,[5],inactive
O=c1oc2ccccc2c(O)c1C1CCCc2ccccc21 (centres undefined),Potency,[7],inactive
same,Potency,[15],inactive
same,outcome,[8],inactive
same,Potency,[16],inactive
same,activation,[17],-13.4%
same,Potency,[18],inactive
same,Potency,[9],inactive
same,Potency,Aromatase (Homo sapiens),inactive
same,Potency,[10],inactive
same,Potency,[11],inactive
same,outcome,[12],inactive
same,Potency,[1],30.9 µM (active)
same,Potency,[2],inactive
same,Potency,[3],inactive
same,outcome,[5],inactive
CC(C(=O)c1ccccc1)N(C)C (centres undefined),Potency,[14],inactive
same,Potency,[3],inactive
same,Potency,[4],inactive
same,outcome,[5],inactive
COc1cc(OC)nc(NC(=O)NS(=O)(=O)c2ncccc2OCC(F)(F)F)n1,Potency,[15],inactive
same,outcome,[8],inactive
same,Potency,[16],inactive
same,Potency,[18],inactive
same,Potency,[9],inactive
same,Potency,Aromatase (Homo sapiens),inactive
same,Potency,[10],inactive
same,outcome,[12],inactive
same,outcome,[13],inactive
same,Potency,[1],inactive
same,Potency,[2],inactive
same,Potency,[3],inactive
same,Potency,[4],inactive
same,outcome,[5],inactive
N#CCCC#N,Potency,[7],inactive
same,Potency,[15],inactive
same,outcome,[8],inactive
same,Potency,[16],inactive
same,activation,[17],-3.68%
same,Potency,[18],inactive
same,Potency,[9],inactive
same,Potency,Aromatase (Homo sapiens),inactive
same,Potency,[10],inactive
same,Potency,[11],inactive
same,outcome,[12],inactive
same,outcome,[13],inactive
same,Potency,[1],inactive
same,Potency,[2],inactive
same,Potency,[3],inactive
same,Potency,[4],inactive
same,outcome,[5],inactive
NC1=NC(=O)C(c2ccccc2)O1 (centres undefined),Potency,[6],inactive
same,Potency,[7],inactive
same,outcome,[8],inactive
same,Potency,[9],inactive
same,outcome,[12],inactive
same,Potency,[14],inactive
same,Potency,[3],inactive
same,Potency,[4],inactive
CC1(C(=O)Nc2ccc(O)c(Cl)c2Cl)CCCCC1,Potency,[7],inactive
same,outcome,[8],inactive
same,Potency,[9],inactive
same,Potency,[11],inactive
same,outcome,[12],inactive
same,outcome,[13],inactive
same,Potency,[1],inactive
same,Potency,[2],inactive
same,Potency,[3],inactive
same,Potency,[4],inactive
same,outcome,[5],inactive
CCOC(=O)C(c1c(O)c2ccccc2oc1=O)c1c(O)c2ccccc2oc1=O,Potency,[1],7.5 µM (active)
same,Potency,[2],inactive
same,Potency,[3],inactive
same,Potency,[4],inactive
same,outcome,[5],inactive
C#C[C@]1(O)C=C[C@H]2[C@@H]3CCC4=CC(=O)CC[C@@H]4[C@H]3CC[C@@]21CC,Potency,[7],inactive
same,outcome,[8],inactive
same,Potency,[16],0.535 µM [inconclusive] (active)
same,Potency,[17],0.168 µM (active)
same,Potency,[18],inactive
same,Potency,[9],inactive
same,Potency,Aromatase (Homo sapiens),inactive
same,Potency,[10],inactive
same,Potency,[11],inactive
same,outcome,[12],inactive
same,Potency,[3],inactive
same,outcome,[5],inactive
CCOC(=O)C1(c2ccccc2)CCN(CCc2ccc(N)cc2)CC1,Potency,[2],inactive
same,Potency,[3],inactive
same,Potency,[4],inactive
same,outcome,[5],inactive
CCOP(=S)(Oc1cnc(C(C)(C)C)nc1)OC(C)C (centres undefined),Potency,[6],61.1 µM (active)
same,Potency,[7],inactive
same,outcome,[8],inactive
same,Potency,[9],inactive
same,Potency,[11],54.5 µM (active)
same,outcome,[12],inactive
same,outcome,[13],inactive
same,Potency,[1],inactive
same,Potency,[3],inactive
same,Potency,[4],inactive
CN1C[C@@H](NS(=O)(=O)N(C)C)C[C@@H]2c3cccc4c3c(cn4C)C[C@H]21,Potency,[6],inactive
same,Potency,[7],inactive
same,outcome,[8],inactive
same,Potency,[9],inactive
same,outcome,[12],inactive
same,Potency,[14],inactive
same,Potency,[3],inactive
same,Potency,[4],inactive
same,outcome,[5],inactive
O=C1CN2CCOC2(c2ccccc2Cl)c2cc(Cl)ccc2N1 (centres undefined),Potency,[2],inactive
same,Potency,[3],inactive
same,Potency,[4],inactive
same,outcome,[5],inactive
CC(=O)[C@H]1CC[C@H]2[C@@H]3CC[C@H]4C[C@H](O)CC[C@]4(C)[C@H]3C(=O)C[C@]12C,Potency,[7],inactive
same,Potency,[15],inactive
same,outcome,[8],inactive
same,Potency,[16],inactive
same,activation,[17],8.45%
same,Potency,[18],inactive
same,Potency,[9],inactive
same,Potency,Aromatase (Homo sapiens),inactive
same,Potency,[10],inactive
same,Potency,[11],inactive
same,outcome,[12],inactive
same,outcome,[13],inactive
same,Potency,[1],inactive
same,Potency,[2],inactive
same,Potency,[3],inactive
same,outcome,[5],inactive
